Here are results for 16 compounds from PubChem BioAssay (NCATS).

For test [1], the target named is Cytochrome P450 3A4 (Homo sapiens) (UniProt P08684). The test is described as follows: qHTS Assay for Inhibitors and Substrates of Cytochrome P450 3A4 (AID 884). Further: on the % scale 0 is the no-effect control and ±100 the full control effect; nearly all actives have a fitted effect of over 50% in size. A digest of the protocol:
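20 nM human CYP3A4 with 25 uM Luciferin-PPXE (at KM) in 200 mM KPO4, preincubated 10 min with compound; NADPH regeneration started a 60 min RT reaction. Luciferin detected by luminescence, normalized to 57 uM ketoconazole as full inhibition.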
(In qHTS, concentration-response curves come from the screen itself.)

A short description of test [2]: Confirmation and Secondary Assay for Modulators of Hemoglobin Beta Chain Splicing at IVS2 654 locus (AID 910).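 Further: HeLa cells stably carrying EGFP split by mutant beta-globin IVS2-654 intron; % of control where 0% means no effect.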 A digest of the protocol: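 HeLa cells stably expressing EGFP interrupted by β-globin IVS2-654 intron, seeded overnight in Opti-MEM/2% FCS, then treated 2 days at 37 °C. Restored splicing read as total peak GFP intensity per well by laser scanning cytometry (488 nm excitation, 500–520 nm emission); 500 nM antisense PNA as control.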

The nature of test [3]: Confirmation and Secondary Assay for Modulators of Hemoglobin Beta Chain Splicing at IVS2 705 locus (AID 930).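 Further: HeLa cells stably expressing the EGFP-705 splicing reporter; GFP fluorescence per well restored by corrected splicing of the IVS2-705 intron in EGFP; % of control where 0% means no effect.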 In outline:
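Assay measures total GFP intensity per well in HeLa EGFP-705 cells after 2 days with compound; mis-splicing normally truncates EGFP, so fluorescence indicates corrected splicing.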

Test [4] in a line: qHTS Assay for Lipid Storage Modulators (AID 1519; calls by dose curve; on activity change, negative = inhibition: on the % scale 0 is the no-effect control and ±100 the full control effect). Particulars: Drosophila S3 cells, BODIPY lipid droplet/cell ratio, laser cytometry, cells loaded with oleic acid; for activity change, negative = inhibition: at 57.5 µM (top of the series). In outline:
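Cells seeded at 5,000 per well were treated with compounds over a concentration series and loaded with oleic acid (400 uM, as added). Lipid droplet fluorescence (488 nm excitation, 500-530 nm channel) was read by laser-scanning cytometry and normalized to 20 uM Triacsin C.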

Test [5] deals with Ubiquitin carboxyl-terminal hydrolase 1 (Homo sapiens) (UniProt O94782). The test is described as follows: Inhibitors of USP1/UAF1: Pilot qHTS (AID 504865).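 Further: rhodamine fluorescence freed from ubiquitin-rhodamine substrate followed over time; top concentration of the series differs between compounds; on the % scale 0 is the no-effect control and ±100 the full control effect; nearly all actives have a fitted effect of over 35% in size.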 A digest of the protocol: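 In 50mM HEPES pH 7.8 containing 0.5mM EDTA, 1mM TCEP, 0.1 mg/ml BSA and 0.01% Tween-20, 1nM USP1/UAF1 is exposed to compound for 15 min, then Ub-Rho (150nM final) is added and fluorescence is read over time.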

[6] abbreviates: measured here: cell count channel max response.
Where [7] appears, read: measured here: lipid channel max response.

Structures are written as SMILES. Inconclusive results are not listed. Activity calls are given as the source filed them. Unless noted, the call rests on the fitted dose curve; in most records, active means well fitted curve in the direction sought with a large enough effect; inconclusive means small, poorly fitted or top-dose-only effect, or another doubt; inactive means no such curve, though single readings can be large; an effect the other way counts as inactive or inconclusive. Numbered stars: 1 amine (or outer) side, 2 acyl side, 3 side chain; on linkers, the order of the positions; unused ones are H or OH. Bridge positions count the residues as written; N and C are the ends. Square brackets hold non-standard residues; d marks the D form. Peptide text beside a SMILES is read from it. * marks the point of attachment. ξ: configuration not given here. ΔAla(E,3-NHCONH2) = NC(=O)N/C=C(/N)C(=O)O; X1 = NC1=NCCC(C(N[*:1])C(=O)[*:2])N1; ξβ3hOrn = NCCCC(N)CC(=O)*; Dap = NC[CH](N)C(=O)O

Chain of Ubiquitin carboxyl-terminal hydrolase 1 (Homo sapiens) (O94782 whole entry, looked up): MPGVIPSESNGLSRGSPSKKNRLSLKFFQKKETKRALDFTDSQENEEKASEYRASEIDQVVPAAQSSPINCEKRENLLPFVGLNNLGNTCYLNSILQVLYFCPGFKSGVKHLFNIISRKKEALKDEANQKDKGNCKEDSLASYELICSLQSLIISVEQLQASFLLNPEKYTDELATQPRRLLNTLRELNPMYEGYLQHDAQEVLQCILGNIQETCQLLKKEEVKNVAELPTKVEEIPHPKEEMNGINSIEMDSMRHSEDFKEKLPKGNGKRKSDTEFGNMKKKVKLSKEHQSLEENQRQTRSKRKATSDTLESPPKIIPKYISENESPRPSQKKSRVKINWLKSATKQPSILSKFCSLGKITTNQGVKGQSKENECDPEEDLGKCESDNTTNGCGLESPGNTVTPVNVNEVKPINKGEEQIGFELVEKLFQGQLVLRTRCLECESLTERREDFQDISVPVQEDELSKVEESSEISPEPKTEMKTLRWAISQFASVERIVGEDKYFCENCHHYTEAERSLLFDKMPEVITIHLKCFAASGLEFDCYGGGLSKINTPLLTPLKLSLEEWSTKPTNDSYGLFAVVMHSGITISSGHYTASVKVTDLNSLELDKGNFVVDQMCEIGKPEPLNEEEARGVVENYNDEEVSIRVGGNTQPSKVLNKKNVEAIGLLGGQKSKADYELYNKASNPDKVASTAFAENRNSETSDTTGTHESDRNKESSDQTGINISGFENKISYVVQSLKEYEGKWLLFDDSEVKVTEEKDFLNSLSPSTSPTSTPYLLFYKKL
Chain of Cytochrome P450 3A4 (Homo sapiens) (P08684 whole entry, looked up): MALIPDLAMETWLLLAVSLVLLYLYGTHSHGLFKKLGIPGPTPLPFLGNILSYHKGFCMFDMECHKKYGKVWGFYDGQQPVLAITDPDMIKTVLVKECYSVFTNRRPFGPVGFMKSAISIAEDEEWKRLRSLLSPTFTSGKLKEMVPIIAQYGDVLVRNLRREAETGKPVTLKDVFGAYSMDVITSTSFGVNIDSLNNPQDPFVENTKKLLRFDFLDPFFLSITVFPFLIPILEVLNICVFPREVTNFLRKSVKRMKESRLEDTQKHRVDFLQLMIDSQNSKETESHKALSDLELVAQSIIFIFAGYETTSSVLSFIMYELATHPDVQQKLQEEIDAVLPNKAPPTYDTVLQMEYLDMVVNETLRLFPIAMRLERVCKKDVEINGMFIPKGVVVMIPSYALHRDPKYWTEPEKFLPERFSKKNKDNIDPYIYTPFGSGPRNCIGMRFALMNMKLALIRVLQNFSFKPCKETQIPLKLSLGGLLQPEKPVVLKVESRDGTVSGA

`CC(C)CC(N)C(=O)NC(C)C(=O)O` (configuration not stated): the Potency result in test [1], in test [2], in test [3] and in test [5] was “inactive” each time. In addition, the activity change, negative = inhibition in test [4] is 3.3% (inactive). The max response in test [4] (setting [6]) stood at 18.5%; in test [4] (setting [7]), 21.6%.
Turning to `COC1[C@H](OC(N)=O)C(O)[C@H](Oc2ccc3c(O)c(NC(=O)c4ccc(O)c(CC=C(C)C)c4)c(=O)oc3c2C)OC1(C)C` (some centres not stated), the Potency entry in test [1], in test [2], in test [3] and in test [5] was “inactive” each time. The activity change, negative = inhibition in test [4] was 8.38% (inactive). The max response in test [4] (setting [6]) is 13.2%; in test [4] (setting [7]) it was 25.2%.
Consider `COc1cc(O)c(C(=O)O)c(O)c1`, for which the Potency entry in test [1], in test [2], in test [3] and in test [5] was “inactive” in each case. Besides, the activity change, negative = inhibition in test [4] is 4.12% (inactive). Also, the max response stood at 1.93% in test [4] (setting [6]) and 6.74% in test [4] (setting [7]).
`CC(=O)NC(CCC(=O)O)C(=O)O` (configuration not stated): the Potency result in test [1], in test [2], in test [3] and in test [5] was “inactive” throughout. Moreover, the activity change, negative = inhibition in test [4] was 11.4% (inactive). Moreover, the max response in test [4] (setting [6]) was 14.5%; in test [4] (setting [7]), 27.6%.
Turning to `Cn1c(=O)[nH]c2nc[nH]c2c1=O`, the Potency entry in test [1], in test [2], in test [3] and in test [5] was “inactive” in each case. In addition, in test [4], the activity change, negative = inhibition is 5.61% (inactive). For the same compound, the results for the max response in test [4] (setting [6]) and in test [4] (setting [7]) were 14% and 22.4%, respectively.
For `NCC1CCCCC1CC(=O)O` (configuration not stated), the Potency result in test [1], in test [2], in test [3] and in test [5] was “inactive” each time. Moreover, in test [4], the activity change, negative = inhibition is 5.88% (inactive). Moreover, the max response in test [4] (setting [6]) turned out to be 16.7%; in test [4] (setting [7]), 26.7%.
Consider `Nc1nc2c([nH]c(=O)n2C2OC(CO)C(O)C2O)c(=O)[nH]1` (configuration not stated), for which the Potency result in test [1], in test [2], in test [3] and in test [5] was “inactive” in each case. Moreover, the activity change, negative = inhibition in test [4] was 1.54% (inactive). Also, the values for the max response in test [4] (setting [6]) and in test [4] (setting [7]) were 9.74% and 13.6%, respectively.
On to `CCOc1ccc(C(=O)c2ccc(O)c(O)c2O)cc1`, for which the Potency result in test [1], in test [2], in test [3] and in test [5] was “inactive” throughout. In addition, the activity change, negative = inhibition in test [4] is 4.84% (inactive). Further, the max response in test [4] (setting [6]) is -5.66%; in test [4] (setting [7]), -2.36%.
For the compound `NCCCC(N)CC(=O)NCC1NC(=O)C(CO)NC(=O)C(N)CNC(=O)C(C2CCN=C(N)N2)NC(=O)/C(=C\NC(N)=O)NC1=O` (stereo not drawn) (H-[Dap]S[Dap](ξβ3hOrn)[ΔAla(E,3-NHCONH2)][X1]; lactam 1-C; configuration not given here), the Potency result in test [1], in test [2], in test [3] and in test [5] was “inactive” each time. For the same compound, the activity change, negative = inhibition in test [4] is 2.39% (inactive). The values for the max response in test [4] (setting [6]) and in test [4] (setting [7]) were 15.4% and 21.2%, respectively.
For the compound `CN(C)CC/C=C1/c2ccccc2COc2ccccc21`, the Potency result in test [1], in test [2], in test [3] and in test [5] was “inactive” throughout. The activity change, negative = inhibition in test [4] is 0.286% (inactive). Besides, the max response was determined as 3.97% in test [4] (setting [6]) and 10.6% in test [4] (setting [7]).
`Cc1onc(-c2ccccc2)c1C(=O)NC1C(=O)N2C(C(=O)O)C(C)(C)S[C@@H]12` (some centres not stated): the Potency result in test [1], in test [2], in test [3] and in test [5] was “inactive” in each case. The activity change, negative = inhibition in test [4] is 9.92% (inactive). For the same compound, the max response came to 9.88% in test [4] (setting [6]) and 24.8% in test [4] (setting [7]).
As to `CCCCCCCCCCCCC(C(=O)O)C(C)C(=O)O` (configuration not stated), the Potency entry in test [1], in test [2], in test [3] and in test [5] was “inactive” in each case. For the same compound, the activity change, negative = inhibition in test [4] is 4.67% (inactive). The results for the max response in test [4] (setting [6]) and in test [4] (setting [7]) were 6.54% and 14%, respectively.
Regarding `COC1C(O)C(CO)OC1n1c(Br)nc2c(=O)[nH]c(N)nc21` (configuration not stated), the Potency result in test [1], in test [2], in test [3] and in test [5] was “inactive” in each case. For the same compound, the activity change, negative = inhibition in test [4] is 1.73% (inactive). In addition, the max response was 0.309% in test [4] (setting [6]) and 3.63% in test [4] (setting [7]).
In the case of `OCc1ccccc1O[C@H]1OC(CO)C(O)C(O)C1O` (some centres not stated), the Potency entry in test [1], in test [2], in test [3] and in test [5] was “inactive” throughout. The activity change, negative = inhibition in test [4] was 3.66% (inactive). Also, the max response stood at 2.55% in test [4] (setting [6]) and 8.97% in test [4] (setting [7]).
As for `CC1(C)SC2C(NC(=O)C(NC(=O)N3CCNC3=O)c3ccccc3)C(=O)N2C1C(=O)O` (configuration not stated), the Potency entry in test [1], in test [2], in test [3] and in test [5] was “inactive” in each case. The activity change, negative = inhibition in test [4] was 8.06% (inactive). In addition, the max response in test [4] (setting [6]) was 17.4%; in test [4] (setting [7]), 28.9%.
With `O=c1[nH]cnc2c1nc(Cl)n2C1OC(CO)C(O)C1O` (configuration not stated), the Potency entry in test [1], in test [2], in test [3] and in test [5] was “inactive” in each case. Further, the activity change, negative = inhibition in test [4] is 3.67% (inactive). Moreover, the max response in test [4] (setting [6]) amounted to 5.38%; in test [4] (setting [7]) it was 10.4%.
